Measurements: the supplement of paper PMC7411640
Where a name gives a salt, the structure may show the parent alone.

system: MDA-MB-468; test: phospho-S6 immunofluorescence (DAPI-normalised), per-plate z-score; higher = higher phospho-S6 signal (less pathway suppression); conditions: co-treatment: lapatinib 1 uM; 24 h
Procedure: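 GPCR-targeted compound library (MedChemExpress HY-L006) tested on MDA-MB-468 PTEN-null TNBC cells in 384-well plates at 0.1, 1 or 10 uM, combined with vehicle, GDC0941 450 nM or lapatinib 1 uM, for 24 h. Phospho-S6 (S240/244) immunofluorescence normalised to DAPI and expressed as a per-plate z-score; values are the mean of biological triplicates.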

SMILES	phospho-S6 immunofluorescence (z-score)
COc1cc2c(cc1OC)-c1cc3ccc4c(c3c[n+]1CC2)OCO4 [Epiberberine (chloride)] (compound 10 µM)	0.22
NC(=O)[C@@H]1CCCC[C@@H]1C(=O)Nc1ccc(Cl)c(Cl)c1 (compound 10 µM)	-0.14
O=C1CC2(CCCC2)CC(=O)N1CCCCN1CCN(c2ncccn2)CC1 [Buspirone (hydrochloride)] (compound 10 µM)	0.17
NCCc1c[nH]cn1 [Histamine (phosphate)] (compound 10 µM)	-0.13
O=C(C[S+]([O-])Cc1ccco1)NC/C=C\COc1cc(CN2CCCCC2)ccn1 (stereo not drawn) [Lafutidine] (compound 10 µM)	0.02
O=C(N[C@H]1CCN(C(=O)c2cc(C(F)(F)F)cc(C(F)(F)F)c2)[C@H](Cc2ccc(Cl)cc2)C1)c1ccnc2ccccc12 (compound 10 µM)	-1.9
CN1CCN2c3ccccc3Cc3ccccc3C2C1 (stereo not drawn) [Mianserin (hydrochloride)] (compound 10 µM)	-0.76
CCOC(=O)N1CCC(NCCNC(=O)c2ccccc2C)CC1 (compound 10 µM)	-0.15
CC(C)(C)C(=O)C(=Nc1ccc(Cl)cc1)NNc1ccc(Cl)cc1 (compound 10 µM)	-6.25
CNCCc1ccccn1 [Betahistine (dihydrochloride)] (compound 10 µM)	0.1
O=C1NCCN1CCN1CCC(c2cn(-c3ccc(F)cc3)c3ccc(Cl)cc23)CC1 [Sertindole] (compound 10 µM)	-6.25
CN1CCC(=C2c3ccccc3C=Cc3ccccc32)CC1 [Cyproheptadine (hydrochloride)] (compound 10 µM)	-1.26
Cc1c(C(=O)NN2CCCCC2)nn(-c2ccc(Cl)cc2Cl)c1-c1ccc(Cl)cc1 [Rimonabant (Hydrochloride)] (compound 10 µM)	-4.25
C[C@@H](O)[C@@H]1NC(=O)[C@H](CCCCN)NC(=O)[C@@H](Cc2c[nH]c3ccccc23)NC(=O)[C@H](Cc2ccccc2)NC(=O)[C@@H](NC(=O)[C@H](N)Cc2ccccc2)CSSC[C@@H](C(=O)N[C@H](CO)[C@@H](C)O)NC1=O [Octreotide (acetate)] (compound 10 µM)	1.9
O=c1ccn([C@@H]2O[C@H](COP(=O)(O)OP(=O)(O)OP(=O)(O)OP(=O)(O)OC[C@H]3O[C@@H](n4ccc(=O)[nH]c4=O)[C@H](O)[C@@H]3O)[C@@H](O)[C@H]2O)c(=O)[nH]1 [Diquafosol (tetrasodium)] (compound 10 µM)	0.71
C[C@@H]1CCCN1CCc1cc2cc(-c3ccc(C#N)cc3)ccc2o1 (compound 10 µM)	-4.56

same assay, conditions: co-treatment: vehicle; 24 h

SMILES	phospho-S6 immunofluorescence (z-score)
CC(C)c1noc(N2CCC(COc3ccc(-c4ccc(S(C)(=O)=O)cc4)nc3)CC2)n1 (compound 10 µM)	-6.22
CCCc1nc(C(C)(C)O)c(C(=O)O)n1Cc1ccc(-c2ccccc2-c2nnn[nH]2)cc1 [Olmesartan] (compound 10 µM)	-0.82
c1ccc2c(CC3=NCCN3)cccc2c1 [Naphazoline (hydrochloride)] (compound 10 µM)	0.05
COc1cc2nc(N3CCN(C(=O)C4COc5ccccc5O4)CC3)nc(N)c2cc1OC (stereo not drawn) [Doxazosin (mesylate)] (compound 10 µM)	-8.17
C[C@H](NC(=O)c1cc(Cl)ccc1Oc1ccc(F)cc1)c1ccc(C(=O)O)cc1 (compound 10 µM)	0.3
CCOC(=O)N[C@@H]1CC[C@@H]2[C@@H](C1)C[C@H]1C(=O)O[C@H](C)[C@H]1[C@H]2/C=C/c1ccc(-c2cccc(F)c2)cn1 [Vorapaxar] (compound 10 µM)	-9.84
CN1CCC(=C2c3ccccc3CCc3sccc32)CC1 [Pizotifen] (compound 10 µM)	-0.19
CC(C)NCC(O)COc1ccc(CCOCC2CC2)cc1 (stereo not drawn) [Betaxolol] (compound 10 µM)	-0.54
CN1CCC(=C2c3ccccc3C=Cc3ccccc32)CC1 [Cyproheptadine (hydrochloride sesquihydrate)] (compound 10 µM)	-0.87
Nc1nc2c(cnn2CCc2ccccc2)c2nc(-c3ccco3)nn12 (compound 10 µM)	3.1
Cc1ccc(OCC(O)C(C)NC(C)C)c2c1CCC2 (stereo not drawn) [ICI 118,551 (hydrochloride)] (compound 10 µM)	0.46
CN(C)CCC=C1c2ccccc2C=Cc2ccccc21 [Cyclobenzaprine (hydrochloride)] (compound 10 µM)	-0.18
Cn1c(SCC(=O)N2CCC[C@H]2C(=O)Nc2ccccc2-c2ccccc2)nc2ccccc21 (compound 10 µM)	0.81
COc1cc(C(C)=O)ccc1OCCCN1CCC(c2noc3cc(F)ccc23)CC1 [Iloperidone] (compound 10 µM)	0.38
Nc1nc(N)nc(-c2cc(Cl)ccc2Cl)n1 [Irsogladine] (compound 10 µM)	-1.11
Cc1ccccc1N1CCN(CCc2nnc3n2CCCC3)CC1 [Dapiprazole (hydrochloride)] (compound 10 µM)	-0.32
CCc1cc2c(cc1CC)CC(NC[C@H](O)c1ccc(O)c3[nH]c(=O)ccc13)C2 [Indacaterol (maleate)] (compound 10 µM)	0.92
CNCC(O)c1ccc(O)c(O)c1 (racemic) [DL-Epinephrine] (compound 10 µM)	4.64
Cc1cc(NC(=O)NCCN2CCC(O)(Cc3ccccc3)CC2)c2ccccc2n1 [Palosuran] (compound 10 µM)	-0.2

SMILES	phospho-S6 immunofluorescence (z-score)
CCCCc1oc2ccc(NS(C)(=O)=O)cc2c1C(=O)c1ccc(OCCCN(CCCC)CCCC)cc1 [Dronedarone] (compound 10 µM)	-9.98
CC[C@H](C)[C@H](NC(=O)[C@H](Cc1ccc(O)cc1)NC(=O)[C@@H]1CCCN1C(=O)[C@@H](NC(=O)[C@@H](N)CCCCN)[C@@H](C)CC)C(=O)N[C@@H](CC(C)C)C(=O)O [Neuromedin N] (compound 10 µM)	-0.38
COc1cc2c(cc1OC)-c1cc3ccc4c(c3c[n+]1CC2)OCO4 [Epiberberine (chloride)] (compound 10 µM)	1.66
NC(=O)[C@@H]1CCCC[C@@H]1C(=O)Nc1ccc(Cl)c(Cl)c1 (compound 10 µM)	0.47
O=C1CC2(CCCC2)CC(=O)N1CCCCN1CCN(c2ncccn2)CC1 [Buspirone (hydrochloride)] (compound 10 µM)	0.69
NCCc1c[nH]cn1 [Histamine (phosphate)] (compound 10 µM)	0.1
O=C(C[S+]([O-])Cc1ccco1)NC/C=C\COc1cc(CN2CCCCC2)ccn1 (stereo not drawn) [Lafutidine] (compound 10 µM)	-0.32
O=C(N[C@H]1CCN(C(=O)c2cc(C(F)(F)F)cc(C(F)(F)F)c2)[C@H](Cc2ccc(Cl)cc2)C1)c1ccnc2ccccc12 (compound 10 µM)	-1.44
CN1CCN2c3ccccc3Cc3ccccc3C2C1 (stereo not drawn) [Mianserin (hydrochloride)] (compound 10 µM)	1.67
CCOC(=O)N1CCC(NCCNC(=O)c2ccccc2C)CC1 (compound 10 µM)	1.13
CC(C)(C)C(=O)C(=Nc1ccc(Cl)cc1)NNc1ccc(Cl)cc1 (compound 10 µM)	-3.76
CNCCc1ccccn1 [Betahistine (dihydrochloride)] (compound 10 µM)	-0.72
O=C1NCCN1CCN1CCC(c2cn(-c3ccc(F)cc3)c3ccc(Cl)cc23)CC1 [Sertindole] (compound 10 µM)	-4.35
CN1CCC(=C2c3ccccc3C=Cc3ccccc32)CC1 [Cyproheptadine (hydrochloride)] (compound 10 µM)	0.16
Cc1c(C(=O)NN2CCCCC2)nn(-c2ccc(Cl)cc2Cl)c1-c1ccc(Cl)cc1 [Rimonabant (Hydrochloride)] (compound 10 µM)	-5.97
C[C@@H](O)[C@@H]1NC(=O)[C@H](CCCCN)NC(=O)[C@@H](Cc2c[nH]c3ccccc23)NC(=O)[C@H](Cc2ccccc2)NC(=O)[C@@H](NC(=O)[C@H](N)Cc2ccccc2)CSSC[C@@H](C(=O)N[C@H](CO)[C@@H](C)O)NC1=O [Octreotide (acetate)] (compound 10 µM)	-0.73
O=c1ccn([C@@H]2O[C@H](COP(=O)(O)OP(=O)(O)OP(=O)(O)OP(=O)(O)OC[C@H]3O[C@@H](n4ccc(=O)[nH]c4=O)[C@H](O)[C@@H]3O)[C@@H](O)[C@H]2O)c(=O)[nH]1 [Diquafosol (tetrasodium)] (compound 10 µM)	-0.38
C[C@@H]1CCCN1CCc1cc2cc(-c3ccc(C#N)cc3)ccc2o1 (compound 10 µM)	-0.97
